Measurements: PubChem BioAssay AID1159580 (chemical genetic matrix, 2015)
Screen size: about 5,500 compounds; about 2,000 (36%) were called active. About 18% were inconclusive and are not listed. No stated cut-off is given here; in the data, active means normalized growth mostly below about 0.91 (no sharp cut-off); inconclusive means no clear call, values can overlap the other calls; inactive means mostly above about 0.92. The list shows a part of the results.

Test: chemical genetic growth profiling, strain panel (AID 1159580);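 further: tested at 20 µM; growth read once vehicle control cultures reached saturation at 30 °C; 1 = growth at the plate median or of vehicle wells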
Settings: S. cerevisiae deletion strains, growth OD

Measured: normalized growth

Cc1cn([C@H]2C[C@@H](N=[N+]=[N-])[C@@H](CO)O2)c(=O)[nH]c1=O
inactive: locus YAL040C, strain CLN3, stronger effect = lower value 1 | locus YER002W, strain NOP16, stronger effect = lower value 0.99 | locus YMR307W, strain GAS1, stronger effect = lower value 0.999 | locus YNL128W, strain TEP1, stronger effect = lower value 1.01 | locus YNL175C, strain NOP13, stronger effect = lower value 0.983 | locus YNL197C, strain WHI3, stronger effect = lower value 1 | locus YNL224C, strain SQS1, stronger effect = lower value 0.974 | locus YOR083W, strain WHI5 (second series), stronger effect = lower value 1.02 | locus YPL241C, strain CIN2, stronger effect = lower value 0.995
